Among all 290,000 compounds or so, about 3,300 (1.1%) were called active. No stated cut-off is given here; in the data, active means binding response below about 67% or above about 130%; inconclusive means no clear call, values can overlap the other calls; inactive means in between. The sample as a whole holds a higher share of actives than the screen did.

The target of the assay is Mitogen-activated protein kinase kinase kinase 2 (Homo sapiens) (UniProt Q9Y2U5). In words: wildtype MEKK2 PB1-MEK5 interaction, increase or decrease – biochemical, multiplex bead flow cytometry, Alexa488-MEK5, primary screen (AID 1531). Conditions: Alexa488-MEK5 binding to MEKK2 WT, at 10 µM, actives lie on both sides. For orientation: Flow cytometry measures light scatter and fluorescence of single cells or particles in a stream.
For the compound `CC(C)c1ccc2oc(=O)cc(CN3CCN(Cc4ccccc4)CC3)c2c1`, the binding response (% of control) is 115% (inactive).
For the compound `CN1CCN(/N=C/c2ccc(-c3ccc([N+](=O)[O-])cc3)o2)CC1`, the binding response (% of control) was 103% (inactive).
As to `O=C1CC2(CCCC2)Oc2ccc(Cl)cc21`, the binding response (% of control) was 109% (inactive).
In the case of `Cc1c(NC(=O)Nc2cccc([N+](=O)[O-])c2)c(=O)n(-c2ccccc2)n1C`, the binding response (% of control) was 103% (inactive).
For the compound `Cc1ccc2c(c1)C1CN(C)CCC1N2C(=O)c1ccccc1NS(=O)(=O)c1ccc(F)cc1C` (centres undefined), the binding response (% of control) is 98% (inactive).
For the compound `C#CCOCCOCCOCCNc1nc(N2CCN(C(=O)C(Cc3ccc(O)cc3)n3cc(C(N)CC(C)C)nn3)CC2)nc(N2CCN(C(=O)C(Cc3ccc(O)cc3)n3cc(C(N)C(C)CC)nn3)CC2)n1` (centres undefined), the binding response (% of control) was 147% (active).
On to `CCc1ccc(-c2cc3c(=O)n(CC(=O)NCCCN4CCN(Cc5ccccc5)CC4)nc(C)n3n2)cc1`, for which the binding response (% of control) is 141% (active).
As for `CCCCN1C(N)=NC[C@@H]1CC1CCCCC1`, the binding response (% of control) was 119% (inactive).
As for `C#CCOCCOCCOCCNc1nc(N2CCN(C(=O)[C@H](CCC(=O)O)n3cc(C(N)CO)nn3)CC2)nc(N2CCN(C(=O)[C@H](CCCCN)n3cc(C(N)[C@H](C)CC)nn3)CC2)n1` (some centres undefined), the binding response (% of control) was 97% (inactive).
In the case of `S=C(Nc1cccnc1)Nc1ccccn1`, the binding response (% of control) was 99% (inactive).
Consider `O=C(Cc1cccs1)Nc1cccc(-c2nc3ccccc3[nH]2)c1`, for which the binding response (% of control) was 95% (inactive).
Regarding `O=C(Cc1csc(Nc2nc(=S)[nH]c3ccccc23)n1)NCCCN1CCN(c2cccc(Cl)c2)CC1`, the binding response (% of control) is 150% (active).
In the case of `COc1ccc(C=Nc2cccc3ncccc23)cc1` it was 81% (inactive); in that of `CN(C)CCCN(C(=O)COc1ccccc1)c1nc2c(Cl)cccc2s1`, 338% (active).
In the case of `Cc1ccc(CC2CC(=O)N(c3cc(C)ccc3C)C2=O)cc1` (centres undefined) it was 101% (inactive); in that of `CN(CC(=O)O)S(=O)(=O)c1ccc2oc3ccccc3c2c1`, 110% (inactive); in that of `C=Cn1cc[n+](CC(=O)c2ccc(OC)c(OC)c2)c1`, 96% (inactive).
Turning to `Cc1nc(N=C(N)N)nc2c(C)cccc12`, the binding response (% of control) was 145% (active).
`Cc1cccc(N(C(=O)c2csnn2)C(C(=O)NCc2ccccc2)c2ccncc2)c1` (centres undefined): the binding response (% of control) is 102% (inactive).
Regarding `Cc1cccc(C)c1NC(=O)COC(=O)c1ccccc1O`, the binding response (% of control) is 97% (inactive).
For `Cc1c(C)n(Cc2ccc(Cl)cc2)c2ccc(C(=O)NCCCN3CCOCC3)cc12` the value was 138% (active); for `CCOC(=O)C1CCN(c2ccc(C(=O)O)cc2[N+](=O)[O-])CC1`, 101% (inactive); for `Cc1ccc(S(=O)(=O)N(C)CC(=O)NCCc2c[nH]c3ccccc23)cc1`, 107% (inactive).
For `COC(=O)C1=C[C@@H](C(=O)OC)[C@@H]2C3=C(C(=O)[C@]2(C)NC(=O)c2ccccc2)[C@H](C)n2c(=O)n(C)c(=O)n2[C@@H]3C1` the value was 102% (inactive); for `CCOC(=O)CCc1c(C)c(C#N)c2[nH]c3ccccc3n2c1=O`, 106% (inactive).
As for `CC1CN(S(=O)(=O)c2cccc(C(F)(F)F)c2)CN1C(=O)N1CCOCC1` (centres undefined), the binding response (% of control) is 95% (inactive).
Regarding `CCN(CC)CCn1cnc2c1c(=O)[nH]c(=O)n2Cc1ccccc1`, the binding response (% of control) is 104% (inactive).
Regarding `CCc1ccc(S(=O)(=O)Nc2cc3c(cc2N2CCCCC2)n(C)c(=O)c(=O)n3C)cc1`, the binding response (% of control) is 101% (inactive).
Turning to `CCc1ccc(N(CC(=O)Nc2sc3c(c2C(=O)OC)CCCC3)S(C)(=O)=O)cc1`, the binding response (% of control) was 93% (inactive).
Take `CC(C)(C)NC(=O)Cn1cnc2cc([N+](=O)[O-])ccc2c1=O`: the binding response (% of control) is 88% (inactive).
With `CC(=O)N1c2ccc(S(=O)(=O)N3CCCC(C(=O)Nc4cccc(F)c4)C3)cc2CC1C` (centres undefined), the binding response (% of control) was 106% (inactive).
For `COc1cc(C2C3=C(CCCC3=O)OC3=C2C(=O)CCC3)ccc1OCC(=O)Nc1ccccc1`, the binding response (% of control) is 96% (inactive).
Regarding `COc1ccc(-c2ccc(CNCCCN3CCOCC3)o2)cc1Cl`, the binding response (% of control) is 106% (inactive).
For `CC(C)c1ccccc1OCC(O)CN(CC(O)COc1cccc2ccccc12)C(C)C` (centres undefined) the value was 181% (active); for `O=C(c1ccc(F)cc1)n1c(=S)nc2ccccn21`, 80% (inactive).
On to `COC(=O)c1ccc2c(C(C)(C)O)c(C(C)(C)O)[nH]c2c1`, for which the binding response (% of control) is 88% (inactive).
As for `COc1ccc(CNC(=O)C2CCN(S(=O)(=O)c3ccc(SC)cc3)CC2)cc1`, the binding response (% of control) is 105% (inactive).
For `O=C(CN1C(=O)S/C(=C\c2ccccc2Cl)C1=O)NC1C=CS(=O)(=O)C1` (centres undefined), the binding response (% of control) is 101% (inactive).
Consider `CCCCOC(=O)Cn1c(=O)n(CC(=O)OCCCC)c2cc(C)ccc21`, for which the binding response (% of control) is 97% (inactive).
Turning to `Cc1ccc(-c2ccc(=O)n(CC(=O)NCCCN3CCCCC3)n2)cc1`, the binding response (% of control) is 109% (inactive).
On to `O=C1/C(=C\c2cccnc2)CN(Cc2ccccc2)C/C1=C\c1cccnc1`, for which the binding response (% of control) is 119% (inactive).
For `CN(Cc1ccco1)S(=O)(=O)c1nnc(NC(=O)c2ccccc2)s1` the value was 96% (inactive); for `NC(N)=Nc1nc(-c2ccccc2)c2cc(Cl)ccc2n1`, 150% (active); for `Cn1c(SCC(=O)N2CCCC2)nnc1-c1ccc2c(c1)OCO2`, 105% (inactive).
On to `CN(C)CCCNC(=S)N1CCC(c2nc3ccccc3[nH]2)CC1`, for which the binding response (% of control) was 116% (inactive).
On to `CCCc1cc(=O)[nH]c(SCC(=O)N2C(C)CCCC2C)n1` (centres undefined), for which the binding response (% of control) was 113% (inactive).
In the case of `CCc1cccc(C)c1NS(=O)(=O)c1cc(Br)cnc1N` it was 92% (inactive).
For `CCOc1ccccc1N1C(=O)CC(Sc2nccc(C)n2)C1=O` (centres undefined), the binding response (% of control) is 105% (inactive).
In the case of `Cc1ccc(-c2nc(-c3ccncc3)no2)c(C)c1` it was 104% (inactive); in that of `C#CCOCCOCCOCCNc1nc(N2CCN(C(=O)[C@H](CCC(=O)O)n3cc(C(N)CO)nn3)CC2)nc(N2CCN(C(=O)[C@H](CCCCN)n3cc(C(N)CC(C)C)nn3)CC2)n1` (some centres undefined), 69% (inactive).
For the compound `CC(C)(C)c1nnc(NC(=O)C2c3ccccc3Oc3ccccc32)s1`, the binding response (% of control) is 39% [inhibitor] (active).
As for `COc1ccc(N2CCN(C3CCCCC3NS(=O)(=O)c3ccccc3)CC2)cc1` (centres undefined), the binding response (% of control) is 105% (inactive).
For `COCCCN1C(=O)c2ccc(C(=O)OCC(=O)NCc3ccccc3OC)cc2C1=O` the value was 101% (inactive); for `Cc1ccc(S(=O)(=O)N(C)C)cc1NC(=O)/C=C/c1cccs1`, 107% (inactive); for `COC(=O)C1(C)CC1(c1ccccc1)c1ccccc1` (centres undefined), 104% (inactive).
Turning to `CCN(CC)CCOCCOc1ccc(Cl)c2ccccc12`, the binding response (% of control) is 7% [inhibitor] (active).
In the case of `CCC1=Nc2cc(C(=O)NCCCN3CCOCC3)ccc2Sc2ccc(Br)cc21` it was 108% (inactive); in that of `CS(=O)(=O)N(Cc1nc2sc3c(c2c(=O)[nH]1)CCCC3)C1CCCCC1`, 99% (inactive); in that of `Nc1ccc(S(=O)(=O)Nc2nccc(/C=C/c3ccc(Br)s3)n2)cc1`, 93% (inactive).
In the case of `Cc1c(-c2ccccc2)cn2c1-c1ccc(C)n1CC2` it was 55% [inhibitor] (active); in that of `COc1ccc(-c2nc3c(s2)CCc2onc(-c4ccc(Br)cc4)c2-3)cc1`, 95% (inactive).
For the compound `CCOc1ccc(N(CC(=O)NCCOc2ccccc2OC)S(=O)(=O)c2ccccc2)cc1`, the binding response (% of control) is 104% (inactive).
As to `CCN1/C(=C/c2ccc3ccc(C)cc3[n+]2CC)Sc2ccccc21`, the binding response (% of control) was 74% (inactive).
On to `O=C(NCCN1CCOCC1)c1ccc2c(c1)N(Cc1ccc(Cl)cc1)CCS2`, for which the binding response (% of control) is 104% (inactive).
As for `CC(=O)c1cccc(NC(=O)CN2C(=O)c3cccnc3Oc3ccc(Cl)cc32)c1`, the binding response (% of control) was 68% [inhibitor] (active).
In the case of `CCOC(=O)C1Nc2ccc(C(F)(F)F)cc2C2C=CCC12` (centres undefined) it was 98% (inactive).
Regarding `Nc1nc(Nc2ccccc2F)nc(NC2CCCCC2)c1[N+](=O)[O-]`, the binding response (% of control) was 98% (inactive).
For `Oc1ccc(-n2nnnc2SCc2c(F)cccc2Cl)cc1`, the binding response (% of control) is 98% (inactive).
Take `CN=c1scc(-c2cc(OC)ccc2OC)n1/N=C/c1c(C)[nH]c2ccccc12`: the binding response (% of control) was 10% (active).
`Cc1c(CN2CCC(CO)(CCOc3ccccc3)CC2)[nH]c2ccc(Cl)cc12`: the binding response (% of control) is 227% (active).
For `COc1cccc(NC(=O)N2C3CCCC2CC(NC(C)=O)C3)c1` (centres undefined) the value was 109% (inactive).
For `COC(=O)c1[nH]c2ccccc2c1NC(=O)CN1CCCc2ccccc21`, the binding response (% of control) is -2% (active).
As for `CC1(C)c2[nH]c3ccccc3c2C[C@H]2C(=O)N(N)CC(=O)N21`, the binding response (% of control) is 110% (inactive).
In the case of `COC(=O)CCCC1=CC2=CC(=O)C(C)(OC(=O)c3cccs3)C(=O)C2=CN1c1cccc(C#N)c1` (centres undefined), the binding response (% of control) was 96% (inactive).
Regarding `COc1ccc(N2CCN(C(=O)C3CCN(C(=O)c4ccccc4Cl)CC3)CC2)cc1`, the binding response (% of control) is 97% (inactive).
For `CCOc1ccc(NC(=O)NNC(=O)c2ccc(Cl)cc2Cl)cc1`, the binding response (% of control) was 96% (inactive).
In the case of `c1ccc2c(c1)C(=NC1CCCCC1)NC2=NC1CCCCC1` it was 145% (active).
In the case of `O=C(CN(Cc1ccccc1)C(=O)CCC(=O)Nc1ccccn1)NCCc1ccccc1` it was 107% (inactive); in that of `CN(C)CCCNC(=O)/C=C/c1ccc(OCc2c(F)cccc2Cl)cc1`, 170% (active).
In the case of `OCC1(CCOc2ccccc2)CCN(Cc2cn[nH]c2-c2ccccc2)CC1` it was 94% (inactive).
As to `COc1ccc(CCNC(=O)C2CCCN(S(=O)(=O)c3ccc(OC)cc3)C2)cc1` (centres undefined), the binding response (% of control) is 94% (inactive).
Turning to `Cc1cc(NC(=O)COc2ccc(Cl)cc2Cl)n(CCC#N)n1`, the binding response (% of control) is 88% (inactive).
With `CCOc1ccc(C(=O)NCCCN2CCCC2=O)cc1`, the binding response (% of control) was 112% (inactive).
For `C=CCC1(C(=O)N(C)Cc2ccccc2)CCN(C(=O)OC(C)(C)C)CC1`, the binding response (% of control) was 94% (inactive).
With `COc1cccc2sc(N(CCCN(C)C)C(=O)C(c3ccccc3)c3ccccc3)nc12`, the binding response (% of control) was 178% (active).
In the case of `NC(=O)c1oc2ccccc2c1NC(=O)CS(=O)(=O)c1ccccc1` it was 106% (inactive); in that of `CCOC(=O)/C=C/c1ccc(C(F)(F)F)cc1S(=O)(=O)NC(C)(C)C`, 93% (inactive); in that of `COc1ccccc1C(=O)NCc1nnc(SC(C)C(=O)Nc2nccs2)n1C` (centres undefined), 105% (inactive).
Regarding `COc1ccc(Nc2ncnc3sc(C)cc23)cc1`, the binding response (% of control) was 105% (inactive).
For `O=C1Nc2cc(C(=O)N3CCN(c4ccc(F)cc4)CC3)ccc2NC1CSCc1cccc(F)c1` (centres undefined), the binding response (% of control) is 87% (inactive).
On to `CN(Cc1ccccc1)C(=O)C(=O)c1cn(CC(=O)N2CCCC2)c2ccccc12`, for which the binding response (% of control) is 106% (inactive).
For `COc1ccc(/C=N/N=C2/C(=O)Nc3ccccc32)cc1O`, the binding response (% of control) was 98% (inactive).
Regarding `O=C(NCC(=O)N(c1ccccc1)C(C(=O)NCC1CCCO1)c1ccccc1)c1cccs1` (centres undefined), the binding response (% of control) is 103% (inactive).
Take `COc1cccc2sc(N(CCCN(C)C)C(=O)CCS(=O)(=O)c3ccccc3)nc12`: the binding response (% of control) is 105% (inactive).

Source of the values: PubChem BioAssay AID1531 (NMMLSC, 2009).
